Seven compounds from PubChem BioAssay (NCATS) can be followed below.

Results filed as inconclusive are left out. Activity calls are given as the source filed them. Unless noted, the call rests on the fitted dose curve; in most records, active means well fitted curve in the direction sought with a large enough effect; inconclusive means small, poorly fitted or top-dose-only effect, or another doubt; inactive means no such curve, though single readings can be large; an effect the other way counts as inactive or inconclusive.

Test [1] has as its target Estrogen receptor (Homo sapiens) (UniProt P03372). Kind of test: qHTS assay for small molecule antagonists of estrogen receptor alpha signaling (AID 588513; active means well fitted curve in the direction sought with a large enough effect in the signal ratio, with a control signal flat, not every such curve was filed as active; the % refers to the signal ratio; further: on the % scale 0 is the no-effect control and ±100 the full control effect). In short, it runs like this: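 Antagonist mode: inhibition of 0.5 nM 17-beta-estradiol-driven beta-lactamase reporter in HEK 293 ER-alpha-UAS-bla cells, 18 h at 37C, CCF4 readout after 2 h at RT. Normalised to estradiol and DMSO; titration fitted to Hill.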

Test [2] has the same target. Kind of test: qHTS assay for small molecule agonists of estrogen receptor alpha signaling (AID 588514; calls by dose curve;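 further: 0% = vehicle only and 100% = reference agonist; nearly all actives have a fitted effect of over 70% in size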). In short, it runs like this: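 Cells were plated at 5000/well, incubated 4 hrs at 37 C, dosed with compound titration series, incubated 18 hrs at 37 C, loaded with CCF4 dye for 2 hrs at RT, then fluorescence was read.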
Test [3] concerns the target Glucocorticoid receptor (Homo sapiens) (UniProt P04150). Kind of test: qHTS assay for small molecule agonists of glucocorticoid receptor signaling (AID 588532; active means well fitted curve in the direction sought with a large enough effect in the signal ratio, with a control signal flat; the % refers to the signal ratio;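 further: 100% = dexamethasone at 0.1 µM and 0% = DMSO only wells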). Particulars: HeLa MMTV-bla, beta-lactamase ratio, agonist, 18 h; stronger effect = higher value; percent of dexamethasone control, DMSO zero. Put shortly: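 Cells were plated and rested 3-5 h at 37 C, compounds were added in titration and incubated 18 h, then CCF4 substrate was loaded for 2 h at RT before reading blue/green fluorescence. EC50 came from Hill-equation fitting.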
On the technique in general: qHTS replaces the single test concentration by a dilution series.

For test [4] the target is unchanged. Kind of test: qHTS assay for small molecule antagonists of glucocorticoid receptor signaling (AID 588533; active means well fitted inhibition curve with a large enough effect in the signal ratio, with a control signal flat, not every such curve was filed as active; the % refers to the signal ratio;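 further: cells stimulated with 2 nM dexamethasone as agonist; on the % scale 0 is the no-effect control and ±100 the full control effect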). In short, it runs like this: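 Antagonist-mode qHTS: compound titrations added to GRE-bla HeLa cells, then dexamethasone 2 nM final; 18 h, 37 C. CCF4 FRET fluorescence normalized to dexamethasone and DMSO; IC50 from Hill fit.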
Test [5] is described as follows: qHTS assay for small molecule agonists of retinoid X receptor alpha signaling (AID 588544; calls by dose curve;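 on activation: 0% = DMSO basal wells and 100% = reference agonist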). Particulars: HEK293T RXRa-UAS-bla, beta-lactamase reporter, 18 h; 530 nm emission.
Test [6] has as its target Retinoic acid receptor RXR-alpha (Homo sapiens) (UniProt P19793). The test is described as above.
The target of test [7] is Thyroid hormone receptor beta (Homo sapiens) (UniProt P10828). The experiment in a line: qHTS assay for small molecule agonists of thyroid hormone receptor beta signaling (AID 588545; calls by dose curve). In short, it runs like this:
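Agonist-mode beta-lactamase reporter assay, HEK 293 cells, 2% charcoal/dextran FBS; cells plated 4 hrs, compound 18 hrs at 37 C, CCF4 2 hrs RT. Normalized to 10 nM T3 (100%) and DMSO (0%); Hill fit gives EC50, efficacy.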

A short description of test [8]: qHTS assay for small molecule antagonists of retinoid X receptor alpha signaling (AID 588546; active means well fitted inhibition curve with a large enough effect in the signal ratio, with a control signal flat, not every such curve was filed as active; the % refers to the signal ratio;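 further: cells stimulated with 9-cis-retinoic acid as agonist; on the % scale 0 is the no-effect control and ±100 the full control effect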). Particulars: HEK293T RXRa-UAS-bla, beta-lactamase ratio, antagonist mode; measured here: W530 green channel, cytotoxicity proxy. In short, it runs like this:
(§1)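 Beta-lactamase reporter inhibition, read as CCF4 fluorescence ratio (ex 405, em 460/530 nm) after 2 h at RT. HEK293T UAS-bla cells, 2500/well, were stimulated with 9-cis-RA at 500 or 100 nM final alongside test compound for 18 h at 37 C.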

Test [9] has as its target Retinoic acid receptor RXR-alpha (Homo sapiens) (UniProt P19793). Described as above. Particulars: HEK293T RXRa-UAS-bla, beta-lactamase ratio, antagonist mode. In short, it runs like this:
as §1

Test [10] in a line: qHTS assay for small molecule activators of the nuclear factor-kappa B (NF-kB) signaling pathway (AID 651749; active means well fitted activation curve with a large enough effect in the signal ratio; the % refers to the signal ratio; further: series mostly up to about 77 µM; % of control where 0% means no effect). Particulars: NF-kB-bla ME-180 cells, beta-lactamase FRET ratio, 16 h; activation: stronger effect = higher value. Put shortly:
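NF-kB-bla ME-180 cells carrying a beta-lactamase reporter under an NF-kB response element, 2,000 cells/well, exposed to compound for 16 hr at 37C; FRET-based beta-lactamase fluorescence read-out of pathway activation.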

Test [11] is described as follows: qHTS assay for environmental chemicals that activate the Aryl hydrocarbon Receptor (AhR) signaling pathway (AID 651777). Further: % of control where 0% means no effect; nearly all actives have a fitted effect of over 15% in size. Particulars: 1A2-DRE human hepatoma cells, luciferase, 24 h; activation: stronger effect = higher value. In short, it runs like this:
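Luminescence read-out: One-Glo added for 30 min at RT after 24 hr compound treatment (37 C, 5% CO2) of human hepatoma cells expressing a DRE/CYP1A2 promoter–luciferase reporter; increased signal indicates AhR activation.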

The target of test [12] is Peroxisome proliferator-activated receptor alpha (Homo sapiens) (UniProt Q07869). The experiment in a line: qHTS assay for small molecule agonists of the peroxisome proliferator-activated receptor alpha (PPARalpha) signaling pathway (AID 651778). Further: % of control where 0% means no effect. Particulars: PathHunter PPARalpha complementation, chemiluminescence, 6 h; max response: stronger effect = higher value. Put shortly:
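Enzyme-fragment complementation assay in which ligand-bound PPARalpha translocates and forms an active enzyme that generates chemiluminescence. Cells were plated overnight, exposed to compound for 6 hr at 37 C, and then given detection reagent for 60 min at room temperature.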

Test [13] can be described thus: qHTS assay for small molecule agonists of the antioxidant response element (ARE) signaling pathway measured by Nrf2-dependant transcriptional activity (AID 720636; active means well fitted curve in the direction sought with a large enough effect in the repeat runs; an effect the other way counts as inactive or inconclusive;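 further: HepG2 cells with an ARE-driven luciferase reporter; % of control where 0% means no effect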). In short, it runs like this:
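HepG2 ARE-luc reporter line, 1% dialyzed FBS; 6 hr attachment at 37 C, compound pinned in, 16 hr at 37 C/5% CO2; ONE-Glo, 30 min RT, luminescence read.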

Test [14] can be described thus: qHTS assay for small molecule agonists of the antioxidant response element (ARE) signaling pathway measured by Nrf2-dependant transcriptional activity - cell viability counter screen (AID 720653; active means well fitted curve in the direction sought with a large enough effect in the repeat runs; an effect the other way counts as inactive or inconclusive; further: on the % scale 0 is the no-effect control and ±100 the full control effect). Particulars: ARE-bla HepG2 viability, CellTiter-Glo ATP luminescence, 16 h; max response: stronger effect = lower value. Put shortly: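 ARE-bla HepG2 cells treated with compounds for 16 h at 37C; this counter screen measures viability as intracellular ATP by CellTiter-Glo luminescence after 30 min at room temperature.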

Test [15] can be described thus: qHTS assay for cell viability of HEK293 cells (AID 743288). Further: on the % scale 0 is the no-effect control and ±100 the full control effect; nearly all actives have a fitted effect of over 50% in size. Particulars: ATP luminescence (CellTiter-Glo), 18 h; max response: stronger effect = lower value. Put shortly: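 Total intracellular ATP, measured with a luciferase-coupled reagent, indicates the number of viable HEK293 cells. Exposure to test chemicals lasts 18 h at 37 C in 1,536-well format at 2,000 cells/well.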

Test [16] deals with Nuclear receptor subfamily 1 group I member 2 (Rattus norvegicus) (UniProt Q9R1A7). The experiment in a line: qHTS assay for small molecule activators of the rat pregnane X receptor (rPXR) signaling pathway (AID 651751; call rule not given here; further: 0% is about no effect). Particulars: rPXR reporter cells, luciferase (One-Glo), 24 h.
Test [17] is described as follows: qHTS assay for small molecule activators of the human pregnane X receptor (PXR) signaling pathway (AID 720659; call rule not given here; further: 0% is about no effect).
Test [18] in a line: qHTS assay for small molecule antagonists of peroxisome proliferator-activated receptor delta signaling (AID 588535; active means well fitted inhibition curve with a large enough effect in the signal ratio, with a control signal flat, not every such curve was filed as active; the % refers to the signal ratio;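 on max response: cells co-treated with a PPAR-delta agonist as stimulator during compound exposure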). Particulars: HEK293T PPARd-UAS-bla, beta-lactamase FRET ratio, 18 h; 460 nm channel. Put shortly: (§2)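 Antagonist-mode beta-lactamase reporter (GeneBLAzer PPAR-delta-UAS-bla) in HEK293T cells, 2% charcoal/dextran FBS, 4000 cells/well. Compound titrations, 18 h at 37 C; CCF4 ratio read, IC50 and efficacy from Hill fits.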

In test [19] the target is Peroxisome proliferator-activated receptor delta (Homo sapiens) (UniProt Q03181). The description is as above. In short, it runs like this:
as §2

Test [20] in a line: qHTS assay for cell viability of the p53RE-bla HCT-116 cell line (AID 743292). Further: on the % scale 0 is the no-effect control and ±100 the full control effect; nearly all actives have a fitted effect of over 55% in size. In short, it runs like this: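 Luminescent ATP quantitation (CellTiter-Glo) served as the viability read-out; reagent was added after 16 h compound exposure at 37 C and read after 30 min at room temperature. Cells: p53RE-bla HCT-116, 4,000 per well.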

Sequence of Nuclear receptor subfamily 1 group I member 2 (Rattus norvegicus) (Q9R1A7 whole entry, looked up): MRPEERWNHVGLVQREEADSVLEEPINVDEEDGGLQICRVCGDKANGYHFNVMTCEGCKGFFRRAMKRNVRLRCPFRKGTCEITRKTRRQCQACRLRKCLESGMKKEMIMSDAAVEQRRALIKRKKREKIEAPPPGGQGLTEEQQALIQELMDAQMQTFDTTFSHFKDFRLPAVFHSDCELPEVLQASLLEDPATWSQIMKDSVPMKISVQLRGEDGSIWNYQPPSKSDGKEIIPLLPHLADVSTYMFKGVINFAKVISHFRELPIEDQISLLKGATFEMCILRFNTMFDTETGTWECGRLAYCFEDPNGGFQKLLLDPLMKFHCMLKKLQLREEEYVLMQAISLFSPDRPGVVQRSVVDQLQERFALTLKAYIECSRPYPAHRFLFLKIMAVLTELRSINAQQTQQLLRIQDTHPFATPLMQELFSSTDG
Sequence of Glucocorticoid receptor (Homo sapiens) (P04150 whole entry, looked up): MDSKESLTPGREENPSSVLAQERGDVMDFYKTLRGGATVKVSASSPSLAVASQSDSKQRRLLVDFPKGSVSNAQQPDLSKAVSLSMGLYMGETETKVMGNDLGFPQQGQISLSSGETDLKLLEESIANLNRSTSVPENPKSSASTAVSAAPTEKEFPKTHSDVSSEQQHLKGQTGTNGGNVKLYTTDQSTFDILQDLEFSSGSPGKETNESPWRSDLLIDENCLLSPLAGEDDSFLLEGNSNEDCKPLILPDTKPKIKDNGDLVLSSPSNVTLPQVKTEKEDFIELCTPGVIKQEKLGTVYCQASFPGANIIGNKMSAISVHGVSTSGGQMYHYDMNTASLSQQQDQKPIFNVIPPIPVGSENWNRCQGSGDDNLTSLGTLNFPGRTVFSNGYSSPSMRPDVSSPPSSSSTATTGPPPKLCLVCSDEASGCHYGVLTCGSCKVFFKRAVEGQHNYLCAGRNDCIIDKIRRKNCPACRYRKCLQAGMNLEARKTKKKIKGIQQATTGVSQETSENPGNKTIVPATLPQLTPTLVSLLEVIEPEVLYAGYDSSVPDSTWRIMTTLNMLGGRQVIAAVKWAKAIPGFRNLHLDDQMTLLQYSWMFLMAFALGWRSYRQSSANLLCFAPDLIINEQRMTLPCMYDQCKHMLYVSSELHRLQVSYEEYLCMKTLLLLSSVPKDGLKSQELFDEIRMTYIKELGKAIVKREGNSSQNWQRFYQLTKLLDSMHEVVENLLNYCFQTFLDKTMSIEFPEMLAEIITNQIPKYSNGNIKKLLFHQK
Sequence of Estrogen receptor (Homo sapiens) (P03372 whole entry, looked up): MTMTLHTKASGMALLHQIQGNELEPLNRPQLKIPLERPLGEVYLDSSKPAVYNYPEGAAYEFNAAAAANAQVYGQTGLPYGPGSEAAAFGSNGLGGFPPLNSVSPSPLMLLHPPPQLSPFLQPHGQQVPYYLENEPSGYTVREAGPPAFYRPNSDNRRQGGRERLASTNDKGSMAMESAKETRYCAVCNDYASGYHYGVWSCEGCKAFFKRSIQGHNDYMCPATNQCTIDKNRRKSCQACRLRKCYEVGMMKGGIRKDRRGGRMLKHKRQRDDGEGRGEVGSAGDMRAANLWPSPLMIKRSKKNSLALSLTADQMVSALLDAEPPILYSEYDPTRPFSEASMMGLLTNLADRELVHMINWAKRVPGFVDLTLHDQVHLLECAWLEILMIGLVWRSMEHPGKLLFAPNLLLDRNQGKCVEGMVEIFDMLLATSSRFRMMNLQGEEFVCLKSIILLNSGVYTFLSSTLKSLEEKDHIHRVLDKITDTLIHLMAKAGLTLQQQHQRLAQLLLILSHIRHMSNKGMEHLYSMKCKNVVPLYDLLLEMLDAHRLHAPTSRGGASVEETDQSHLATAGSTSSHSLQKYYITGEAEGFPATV
Sequence of Retinoic acid receptor RXR-alpha (Homo sapiens) (P19793 whole entry, looked up): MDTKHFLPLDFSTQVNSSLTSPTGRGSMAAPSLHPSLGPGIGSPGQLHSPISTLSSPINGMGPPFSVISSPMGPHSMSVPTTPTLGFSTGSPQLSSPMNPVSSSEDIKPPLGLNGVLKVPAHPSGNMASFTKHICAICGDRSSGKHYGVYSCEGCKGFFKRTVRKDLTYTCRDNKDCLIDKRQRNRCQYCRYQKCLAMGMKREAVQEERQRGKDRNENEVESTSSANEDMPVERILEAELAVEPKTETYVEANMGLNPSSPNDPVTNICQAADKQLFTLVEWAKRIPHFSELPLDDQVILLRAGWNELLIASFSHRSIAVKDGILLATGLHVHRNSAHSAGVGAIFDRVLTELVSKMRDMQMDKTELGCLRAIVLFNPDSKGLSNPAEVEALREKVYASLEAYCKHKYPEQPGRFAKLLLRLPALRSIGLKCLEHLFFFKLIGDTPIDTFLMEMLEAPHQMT
Sequence of Peroxisome proliferator-activated receptor delta (Homo sapiens) (Q03181 whole entry, looked up): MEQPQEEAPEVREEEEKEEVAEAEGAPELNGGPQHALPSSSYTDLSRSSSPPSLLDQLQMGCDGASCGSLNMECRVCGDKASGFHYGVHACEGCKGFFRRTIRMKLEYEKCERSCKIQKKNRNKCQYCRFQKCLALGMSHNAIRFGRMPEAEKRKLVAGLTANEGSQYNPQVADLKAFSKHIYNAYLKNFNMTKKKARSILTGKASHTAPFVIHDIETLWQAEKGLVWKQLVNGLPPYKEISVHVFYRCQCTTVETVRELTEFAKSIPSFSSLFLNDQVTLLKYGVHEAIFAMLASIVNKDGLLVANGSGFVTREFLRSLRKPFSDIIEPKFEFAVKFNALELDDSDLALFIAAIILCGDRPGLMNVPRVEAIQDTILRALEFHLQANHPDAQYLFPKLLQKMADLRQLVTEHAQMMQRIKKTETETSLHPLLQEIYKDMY
Sequence of Peroxisome proliferator-activated receptor alpha (Homo sapiens) (Q07869 whole entry, looked up, the tested form may be a part): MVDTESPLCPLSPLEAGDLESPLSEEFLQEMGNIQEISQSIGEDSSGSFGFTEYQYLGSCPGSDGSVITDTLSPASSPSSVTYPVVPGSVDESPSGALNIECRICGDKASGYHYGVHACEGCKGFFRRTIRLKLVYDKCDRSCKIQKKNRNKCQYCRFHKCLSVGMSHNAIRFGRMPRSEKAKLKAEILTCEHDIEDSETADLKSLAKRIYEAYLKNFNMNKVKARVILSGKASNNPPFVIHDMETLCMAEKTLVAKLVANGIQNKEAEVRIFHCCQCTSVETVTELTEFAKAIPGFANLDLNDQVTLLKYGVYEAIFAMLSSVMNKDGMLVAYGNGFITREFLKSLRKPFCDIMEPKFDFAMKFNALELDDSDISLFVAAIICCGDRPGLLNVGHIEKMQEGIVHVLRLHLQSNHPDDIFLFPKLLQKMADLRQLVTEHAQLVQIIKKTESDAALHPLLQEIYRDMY
Sequence of Thyroid hormone receptor beta (Homo sapiens) (P10828 whole entry, looked up): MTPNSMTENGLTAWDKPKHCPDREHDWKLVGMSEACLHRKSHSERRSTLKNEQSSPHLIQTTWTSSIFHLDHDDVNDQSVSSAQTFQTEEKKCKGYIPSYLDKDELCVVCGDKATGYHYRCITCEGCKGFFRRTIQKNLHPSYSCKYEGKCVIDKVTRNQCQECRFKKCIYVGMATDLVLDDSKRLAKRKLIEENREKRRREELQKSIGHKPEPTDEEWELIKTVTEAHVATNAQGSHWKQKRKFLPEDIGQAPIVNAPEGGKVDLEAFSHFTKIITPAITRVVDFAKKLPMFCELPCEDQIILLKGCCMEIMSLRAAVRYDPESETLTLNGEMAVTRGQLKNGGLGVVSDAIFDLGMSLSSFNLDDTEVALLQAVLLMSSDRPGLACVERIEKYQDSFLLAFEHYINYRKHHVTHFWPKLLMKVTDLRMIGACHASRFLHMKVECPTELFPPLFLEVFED

For `CCOC(=O)CC(O)(CC(=O)OCC)C(=O)OCC`, the Potency result in test [1], in test [2], in test [4], in [6], in test [7] and in test [13] was “inactive” in each case. Moreover, the figures for the activation in test [3], in [10] and in test [11] were -0.518% (inactive), -1.34% (inactive) and 0.341% (inactive), respectively. The max response in test [5] is -10.3%; in test [8], -3.18%; in test [9], -3.42% (inactive); in test [12], 0.853% (inactive); in test [14], -8.63% (inactive); in [15] it was 3.07% (inactive). For the same compound, the max response in [16] was -0.162% (inactive). The compound was classed as inactive in [17].

`CCCCOCCOCCOC(C)=O`: the Potency entry in [1], in test [2], in test [4], in test [19], in [6] and in [7] was “inactive” throughout. For the same compound, the Potency entry in test [13] and in test [20] was “inactive” throughout. The results for the activation in test [3], in test [10] and in [11] were -1.04% (inactive), -2.2% (inactive) and -2.27% (inactive), respectively. For the same compound, the max response in [18] was 11.1%; in test [5] it was -16.2%; in test [12], -0.313% (inactive); in test [14], -1.74% (inactive); in test [15], 5.77% (inactive); in test [16], -2.22% (inactive). In addition, the compound was called inactive in test [17].

Take `OC1CCC(C2CCCCC2)CC1` (stereo not drawn): the Potency result in test [1], in test [2], in test [4], in test [19], in test [6] and in [7] was “inactive” each time. Moreover, the Potency result in test [13] and in test [20] was “inactive” each time. Moreover, the max response was -39.9% in [18]; -2.23% in [5]; -5.21% in test [8]; 6.85% (inactive) in test [9]; -0.35% (inactive) in [12]; -10.1% (inactive) in test [14]. Moreover, the max response in [15] was -12.9% (inactive); in test [16], -2.53% (inactive). For the same compound, the activation in test [11] was -1.51% (inactive). The outcome in test [17] was inactive.

`O=C(OCC1CCC2OC2C1)C1CCC2OC2C1` (stereo not drawn): the Potency entry in [1], in test [2], in [4], in [19], in test [6] and in test [7] was “inactive” throughout. In addition, in test [13], the Potency result is “inactive”. Besides, the results for the activation in [3] and in test [10] were -15% (inactive) and 1.33% (inactive), respectively. The max response was -2.67% in [18]; -10.9% in test [5]; 1.3% in [8]; -4.32% (inactive) in test [14]; -11.2% (inactive) in test [15]; 1.7% (inactive) in test [16]. Further, the result in [17] was inactive.

In the case of `CC1(C)C(=O)N(Cl)C(=O)N1Cl`, the Potency result in test [1], in test [2], in test [4], in test [6], in test [7] and in test [13] was “inactive” each time. Further, the Potency result in [20] is “inactive”. Also, the max response in [5] is -24.2%; in [8] it was 1.31%; in [9] it was -12.2% (inactive); in test [12] it was -0.353% (inactive); in test [14], -14.6% (inactive); in [15], -4.37% (inactive). In test [16], the max response is -0.522% (inactive). In addition, in test [17], the compound was called inactive.

Regarding `CCCCCCCCCCCCCCO`, the Potency entry in [1], in [2], in [6], in test [7], in test [13] and in [20] was “inactive” throughout. The max response in test [5] was -4.48%; in test [8], -1.57%; in test [9] it was 6.98% (inactive); in test [12] it was 6.84% (inactive); in test [14] it was 4.22% (inactive); in test [15], -0.0211% (inactive). Besides, the max response in test [16] is 0.238% (inactive). Further, the activation in test [10] is 0.681% (inactive); in test [11], 0.688% (inactive). For the same compound, the outcome in test [17] was inactive.

As for `O=C(O)c1cccc(C(=O)O)c1`, the Potency result in test [1], in test [4], in test [19], in test [6], in test [7] and in test [13] was “inactive” throughout. Also, the Potency result in test [20] is “inactive”. Further, the activation in test [3] was -2.7% (inactive); in [11], -2.6% (inactive). The max response in test [18] is -2.92%; in test [5] it was -13%; in [8] it was -5.27%; in test [9], -3.25% (inactive); in test [12], -0.8% (inactive); in [14], -9.16% (inactive). Also, the max response in [15] was -0.837% (inactive); in test [16], 0.205% (inactive). Also, the compound was called inactive in [17].
